# Data published in the supplement of paper PMC8728848.
# This excerpt belongs to a sample that is enriched for the strongest signals.
# Legend:
# Assay in all cases: glycan array binding signal (z-score within array); higher = stronger binding
# Settings in all cases: glycan notation: IUPAC condensed, linker removed
# [1] = molecular target: Fuc(a1-2)Gal(b1-4)GlcNAc
# How it was run: (§1)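 Glycan array data were curated from 3228 arrays in the Consortium for Functional Glycomics database and kept only where the protein sequence was available. Glycan names were converted to IUPAC-condensed notation, and columns mapping to the same glycan were averaged. The binding signal is a within-array Z-score, averaged across arrays of the same protein sequence at different concentrations or buffers and across linkers. Negative Z-scores can be read as non-binding.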
# [2] = molecular target: Fuc(a1-2)Gal(b1-4)GlcNAc(b1-2)Man(a1-3)[Fuc(a1-2)Gal(b1-4)GlcNAc(b1-2)Man(a1-6)]Man(b1-4)GlcNAc(b1-4)[Fuc(a1-6)]GlcNAc
# How it was run: as §1
# [3] = molecular target: Fuc(a1-2)Gal6S(b1-3)GlcNAc
# How it was run: as §1
# [4] = molecular target: Fuc(a1-2)Gal6S(b1-3)GlcNAc6S
# How it was run: as §1
# [5] = molecular target: Fuc(a1-2)[Gal(a1-3)]Gal
# How it was run: as §1
# [6] = molecular target: Fuc(a1-2)[Gal(a1-3)]Gal(b1-3)GlcNAc
# How it was run: as §1
# [7] = molecular target: Fuc(a1-2)[Gal(a1-3)]Gal(b1-3)GlcNAc(b1-2)Man(a1-3)[Fuc(a1-2)[Gal(a1-3)]Gal(b1-3)GlcNAc(b1-2)Man(a1-6)]Man(b1-4)GlcNAc(b1-4)[Fuc(a1-6)]GlcNAc
# How it was run: as §1
# [8] = molecular target: Fuc(a1-2)[Gal(a1-3)]Gal(b1-4)GlcNAc(b1-6)GalNAc
# How it was run: as §1
# [9] = molecular target: Fuc(a1-2)[GalNAc(a1-3)]Gal(b1-3)GlcNAc(b1-2)Man(a1-3)[Fuc(a1-2)[GalNAc(a1-3)]Gal(b1-3)GlcNAc(b1-2)Man(a1-6)]Man(b1-4)GlcNAc(b1-4)[Fuc(a1-6)]GlcNAc
# How it was run: as §1
# [10] = molecular target: Fuc(a1-2)[GalNAc(a1-4)]Gal(b1-4)GlcNAc
# How it was run: as §1
# [11] = molecular target: Fuc(a1-3)[Gal(b1-4)]GlcNAc
# How it was run: as §1
# [12] = molecular target: Fuc(a1-3)[Gal(b1-4)]GlcNAc(b1-6)GalNAc
# How it was run: as §1
# [13] = molecular target: Gal(a1-3)Gal(b1-3)GlcNAc
# How it was run: as §1
# [14] = molecular target: Gal(a1-3)Gal(b1-3)GlcNAc(b1-2)Man
# How it was run: as §1
# [15] = molecular target: Gal(a1-3)Gal(b1-3)GlcNAc(b1-2)Man(a1-3)[Gal(a1-3)Gal(b1-3)GlcNAc(b1-2)Man(a1-6)]Man(b1-4)GlcNAc(b1-4)GlcNAc
# How it was run: as §1
# [16] = molecular target: Gal(a1-3)Gal(b1-3)GlcNAc(b1-3)GalNAc
# How it was run: as §1
# [17] = molecular target: Gal(a1-3)Gal(b1-4)GlcNAc(b1-2)Man(a1-3)[Gal(a1-3)Gal(b1-4)GlcNAc(b1-2)Man(a1-6)]Man(b1-4)GlcNAc(b1-4)GlcNAc
# How it was run: as §1
# [18] = molecular target: Gal(a1-3)Gal(b1-4)[Fuc(a1-3)]GlcNAc
# How it was run: as §1
# [19] = molecular target: Gal(a1-3)GalNAc
# How it was run: as §1
# [20] = molecular target: Gal(a1-3)[Gal(a1-4)]Gal(b1-4)GlcNAc
# How it was run: as §1
# [21] = molecular target: Gal(b1-3)GalNAc(b1-3)Gal
# How it was run: as §1
# [22] = molecular target: Gal(b1-3)GlcNAc(b1-2)Man(a1-3)[Gal(b1-3)GlcNAc(b1-2)Man(a1-6)]Man(b1-4)GlcNAc(b1-4)[Fuc(a1-6)]GlcNAc
# How it was run: as §1
# [23] = molecular target: Gal(b1-3)GlcNAc(b1-3)Gal(b1-4)GlcNAc(b1-2)[Gal(b1-3)GlcNAc(b1-3)Gal(b1-4)GlcNAc(b1-6)]Man(a1-6)[Gal(b1-3)GlcNAc(b1-3)Gal(b1-4)GlcNAc(b1-2)Man(a1-3)]Man(b1-4)GlcNAc(b1-4)[Fuc(a1-6)]GlcNAc
# How it was run: as §1
# [24] = molecular target: Gal(b1-3)GlcNAc6S
# How it was run: as §1
# [25] = molecular target: Gal(b1-3)[Fuc(a1-4)]GlcNAc
# How it was run: as §1
# [26] = molecular target: Gal(b1-3)[Fuc(a1-4)]GlcNAc(b1-6)GalNAc
# How it was run: as §1
# [27] = molecular target: Gal(b1-4)GlcNAc(b1-2)Man
# How it was run: as §1
# [28] = molecular target: Gal(b1-4)GlcNAc(b1-2)[Gal(b1-4)GlcNAc(b1-4)]Man(a1-3)[GlcNAc(b1-4)][Gal(b1-4)GlcNAc(b1-2)[Gal(b1-4)GlcNAc(b1-6)]Man(a1-6)]Man(b1-4)GlcNAc(b1-4)GlcNAc
# How it was run: as §1
# [29] = molecular target: Gal(b1-4)GlcNAc(b1-3)Gal(b1-4)GlcNAc
# How it was run: as §1
# [30] = molecular target: Gal(b1-4)GlcNAc(b1-6)Gal(b1-4)GlcNAc
# How it was run: as §1
# [31] = molecular target: Gal3S(b1-4)Glc
# How it was run: as §1
binder,measurement,setting,value
FimA-N2 (Actinomyces oris) (protein) MHHHHHHSSGVDLGTENLYFQSNAWIYDVNVYPKNEAIDVDKTIQAQKLNGYGVGSLIKFPVESTAPTLDAKSFYKYFQLKDTLDERLSEVTATDVSLEGTPLQPTDYKVETKQQTVTVTFTAEGLKKIKAAPGKKVSAVFQGKVTKAGNGAITNRAQVISDTLYAEQPPTPETPPTDPENPPTSDEVISRWGDLSIKKVDTHQQGQTKA,glycan array binding signal (z-score),[1],0.416
same,glycan array binding signal (z-score),[2],2.43
same,glycan array binding signal (z-score),[3],1.35
same,glycan array binding signal (z-score),[4],3.98
same,glycan array binding signal (z-score),[5],1.78
same,glycan array binding signal (z-score),[6],-0.75
same,glycan array binding signal (z-score),[7],-0.838
same,glycan array binding signal (z-score),[8],2.61
same,glycan array binding signal (z-score),[9],-0.909
same,glycan array binding signal (z-score),[10],0.482
same,glycan array binding signal (z-score),[11],-0.144
same,glycan array binding signal (z-score),[12],-0.225
same,glycan array binding signal (z-score),[13],1.02
same,glycan array binding signal (z-score),[14],2.25
same,glycan array binding signal (z-score),[15],0.101
same,glycan array binding signal (z-score),[16],-0.826
same,glycan array binding signal (z-score),[17],-1.06
same,glycan array binding signal (z-score),[18],-1.47
same,glycan array binding signal (z-score),[19],-0.66
same,glycan array binding signal (z-score),[20],2.77
same,glycan array binding signal (z-score),[21],-0.678
same,glycan array binding signal (z-score),[22],2.23
same,glycan array binding signal (z-score),[23],3.71
same,glycan array binding signal (z-score),[24],-0.106
same,glycan array binding signal (z-score),[25],0.004
same,glycan array binding signal (z-score),[26],-0.651
same,glycan array binding signal (z-score),[27],-0.413
same,glycan array binding signal (z-score),[28],-0.356
same,glycan array binding signal (z-score),[29],1.55
same,glycan array binding signal (z-score),[30],-0.5
same,glycan array binding signal (z-score),[31],0.216
